From ChEMBL document CHEMBL3988442, “University of Dundee, Small-Polar-MMV Screening Library” (2021) come the findings set out here.

Parameters in all cases: scale not given: direction of the effect not stated beside the values
In assay [1] the target is Protein translocase subunit SecA (Escherichia coli (strain K12)) (UniProt P10408). Briefly: Assay to Identify E. coli SecA ATPase Inhibitors. It counts as functional. The settings on record: 30 µM.
Assay [2] has as its target T1, Ubiquitin-activating enzyme e1, putative (Leishmania donovani (strain BPK282A1)) (UniProt E9BSI1).
T1 sequence (whole entry): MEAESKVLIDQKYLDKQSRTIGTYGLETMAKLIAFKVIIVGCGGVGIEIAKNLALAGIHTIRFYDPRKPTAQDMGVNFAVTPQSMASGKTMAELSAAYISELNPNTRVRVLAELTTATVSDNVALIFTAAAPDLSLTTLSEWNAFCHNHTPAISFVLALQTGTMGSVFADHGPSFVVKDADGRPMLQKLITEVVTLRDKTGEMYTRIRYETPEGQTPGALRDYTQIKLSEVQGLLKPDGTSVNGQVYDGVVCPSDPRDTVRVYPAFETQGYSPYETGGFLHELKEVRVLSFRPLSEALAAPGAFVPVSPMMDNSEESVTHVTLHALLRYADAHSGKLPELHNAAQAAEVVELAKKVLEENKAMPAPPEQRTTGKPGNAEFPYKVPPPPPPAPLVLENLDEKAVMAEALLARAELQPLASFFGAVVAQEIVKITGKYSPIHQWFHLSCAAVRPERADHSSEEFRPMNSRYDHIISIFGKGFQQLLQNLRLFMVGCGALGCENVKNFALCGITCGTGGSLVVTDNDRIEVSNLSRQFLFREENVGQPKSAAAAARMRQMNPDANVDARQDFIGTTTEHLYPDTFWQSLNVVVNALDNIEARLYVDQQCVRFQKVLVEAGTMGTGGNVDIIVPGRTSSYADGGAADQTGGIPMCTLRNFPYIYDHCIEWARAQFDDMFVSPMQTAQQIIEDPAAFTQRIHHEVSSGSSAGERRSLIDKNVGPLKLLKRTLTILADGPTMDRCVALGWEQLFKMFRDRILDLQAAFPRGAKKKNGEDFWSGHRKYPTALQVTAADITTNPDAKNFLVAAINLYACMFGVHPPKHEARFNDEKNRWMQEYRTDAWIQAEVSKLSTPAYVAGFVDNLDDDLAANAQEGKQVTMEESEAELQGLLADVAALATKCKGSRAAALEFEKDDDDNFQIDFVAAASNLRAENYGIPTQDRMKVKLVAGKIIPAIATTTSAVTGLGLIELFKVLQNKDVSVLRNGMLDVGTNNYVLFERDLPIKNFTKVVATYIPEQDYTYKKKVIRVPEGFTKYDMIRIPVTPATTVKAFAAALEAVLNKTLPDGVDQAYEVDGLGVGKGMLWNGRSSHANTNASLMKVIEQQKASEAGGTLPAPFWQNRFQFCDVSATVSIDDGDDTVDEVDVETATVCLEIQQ
Briefly: Leishmania donovani Ubiquitin Activating Enzyme (LdE1). The settings on record: 30 µM. It counts as functional.

Assay [3] addresses AMP-activated protein kinase, AMPK (Homo sapiens) (UniProt P54646+O43741+P54619+Q9UGJ0+Q9Y478+Q13131+Q9UGI9). Briefly: AMP-dependent Kinase enzyme assay. An in vitro enzyme assay that detects ADP turnover that is directly proportional to AMPK activity. This uses naive AMPK that is activated during the assay with MK-8722. It counts as functional. The settings on record: 30 µM.

For assay [4], the target named is Sialic acid-binding Ig-like lectin 9 (Homo sapiens) (UniProt Q9Y336). Briefly: Hs-Siglec9 ALPHAscreen SOP 20170721. The settings on record: 10 µM. Background: In Alpha technology, singlet oxygen from a donor bead excites a nearby acceptor bead.
Sialic acid-binding Ig-like lectin 9 (Homo sapiens), sequence (Q9Y336 whole entry): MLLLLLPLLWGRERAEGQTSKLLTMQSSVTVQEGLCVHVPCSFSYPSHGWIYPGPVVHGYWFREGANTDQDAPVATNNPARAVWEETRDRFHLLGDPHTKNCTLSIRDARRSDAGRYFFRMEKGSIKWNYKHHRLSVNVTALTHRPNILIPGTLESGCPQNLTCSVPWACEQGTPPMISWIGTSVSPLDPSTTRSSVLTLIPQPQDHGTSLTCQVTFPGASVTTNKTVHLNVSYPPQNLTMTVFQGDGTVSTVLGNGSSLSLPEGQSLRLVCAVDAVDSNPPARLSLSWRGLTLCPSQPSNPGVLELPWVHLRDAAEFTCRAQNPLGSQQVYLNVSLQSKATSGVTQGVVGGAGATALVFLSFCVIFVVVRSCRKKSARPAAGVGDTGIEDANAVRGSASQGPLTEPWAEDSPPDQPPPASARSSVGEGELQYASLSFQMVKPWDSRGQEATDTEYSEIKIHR
The test system of assay [5] is Trypanosoma cruzi. As to the kind of experiment: Trypanosoma cruzi phosphomannomutase and mannose-1-phosphate guanylyltransferase assay. To be noted: 10 µM. Format: functional.
Assay [6] concerns the target T2, Arginase-2, mitochondrial (Homo sapiens) (UniProt P78540).
T2 sequence (whole entry): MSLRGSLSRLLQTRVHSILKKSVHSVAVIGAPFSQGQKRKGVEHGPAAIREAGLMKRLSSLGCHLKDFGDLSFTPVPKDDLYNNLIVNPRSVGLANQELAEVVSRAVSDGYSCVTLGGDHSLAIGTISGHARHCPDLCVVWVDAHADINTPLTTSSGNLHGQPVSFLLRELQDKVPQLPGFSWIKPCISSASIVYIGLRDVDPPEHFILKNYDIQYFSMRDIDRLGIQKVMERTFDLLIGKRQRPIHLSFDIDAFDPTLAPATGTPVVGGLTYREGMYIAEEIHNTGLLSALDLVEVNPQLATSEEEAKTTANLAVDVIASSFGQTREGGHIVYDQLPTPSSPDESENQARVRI
Briefly: in vitro enzyme assay to detect the production of urea directly proportional to the activity of Arginase II. Also: in the data most compounds retested in dose-response had high values. It counts as functional. To be noted: 33.3 µM.

For assay [7], the target named is T3, Proteasome subunit beta (Trypanosoma cruzi) (UniProt O96673).
T3 sequence (whole entry): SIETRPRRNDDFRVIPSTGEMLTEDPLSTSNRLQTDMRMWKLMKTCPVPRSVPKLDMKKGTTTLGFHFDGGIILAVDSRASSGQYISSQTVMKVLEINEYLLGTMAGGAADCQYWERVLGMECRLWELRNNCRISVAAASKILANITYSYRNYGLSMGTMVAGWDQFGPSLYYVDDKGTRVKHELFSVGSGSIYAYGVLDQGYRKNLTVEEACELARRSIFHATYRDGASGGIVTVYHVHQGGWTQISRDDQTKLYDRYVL
As to the kind of experiment: Trypanosoma cruzi proteasome chymotrypsin-like activity (TcProtChymo) assay. Also: in the data most compounds retested in dose-response had high values. It counts as functional. To be noted: 9.37 µM.

For assay [8], the species on record is Homo sapiens. As to the kind of experiment: To identify inhibition of the IFN signalling (Jak-Stat) pathway via expression of an eGFP reporter gene under the control of an IFN-stimulated response element (ISRE) containing MxA promoter. To be noted: 30 µM. It counts as functional. A general note: Reporter assays use an easily measured gene product as a stand-in for the process of interest.

Assay [9] has as its target T4, Tyrosyl-tRNA synthetase, putative (Trypanosoma cruzi (strain CL Brener)) (UniProt Q4DSP6).
T4 sequence (whole entry): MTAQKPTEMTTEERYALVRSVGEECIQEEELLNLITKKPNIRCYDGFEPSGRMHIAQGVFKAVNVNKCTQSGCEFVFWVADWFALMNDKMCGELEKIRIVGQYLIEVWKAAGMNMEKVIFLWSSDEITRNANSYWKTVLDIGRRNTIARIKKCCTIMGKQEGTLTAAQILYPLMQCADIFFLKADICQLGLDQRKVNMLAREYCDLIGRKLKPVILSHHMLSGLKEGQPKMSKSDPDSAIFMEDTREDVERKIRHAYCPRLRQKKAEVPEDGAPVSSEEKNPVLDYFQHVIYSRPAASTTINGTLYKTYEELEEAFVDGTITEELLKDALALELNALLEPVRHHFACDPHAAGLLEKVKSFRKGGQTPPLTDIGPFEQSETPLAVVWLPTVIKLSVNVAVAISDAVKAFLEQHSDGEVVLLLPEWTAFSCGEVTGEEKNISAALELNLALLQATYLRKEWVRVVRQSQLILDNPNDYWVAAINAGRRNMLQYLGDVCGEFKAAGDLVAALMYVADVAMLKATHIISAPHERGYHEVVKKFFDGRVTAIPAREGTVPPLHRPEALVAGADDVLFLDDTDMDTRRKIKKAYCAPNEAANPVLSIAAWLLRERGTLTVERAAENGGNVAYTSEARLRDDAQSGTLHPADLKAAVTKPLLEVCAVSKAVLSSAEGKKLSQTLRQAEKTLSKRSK
Briefly: Trypanosoma cruzi tyrosyl tRNA synthetase (TcYRS) _High Tyrosine SOP. Also: in the data most compounds retested in dose-response had high values. It counts as functional. To be noted: 30 µM.

In assay [10] the target is T4, Tyrosyl-tRNA synthetase, putative (Trypanosoma cruzi (strain CL Brener)). Briefly: Trypanosoma cruzi tyrosyl tRNA synthetase (TcYRS) SOP. To be noted: 30 µM. Format: functional.
Assay [11] addresses Chromo domain-containing protein 1 (Saccharomyces cerevisiae (strain ATCC 204508 / S288c) (Baker's yeast)) (UniProt P32657). Briefly: ScCHD-1 Enzyme Inhibition Assay. Also: in the data most compounds retested in dose-response had high values. Format: functional. To be noted: 30 µM.

For some of these results: Measured potencies and affinities stand elsewhere.

Chromo domain-containing protein 1 (Saccharomyces cerevisiae (strain ATCC 204508 / S288c) (Baker's yeast)), sequence (P32657 whole entry, the tested form may be a part): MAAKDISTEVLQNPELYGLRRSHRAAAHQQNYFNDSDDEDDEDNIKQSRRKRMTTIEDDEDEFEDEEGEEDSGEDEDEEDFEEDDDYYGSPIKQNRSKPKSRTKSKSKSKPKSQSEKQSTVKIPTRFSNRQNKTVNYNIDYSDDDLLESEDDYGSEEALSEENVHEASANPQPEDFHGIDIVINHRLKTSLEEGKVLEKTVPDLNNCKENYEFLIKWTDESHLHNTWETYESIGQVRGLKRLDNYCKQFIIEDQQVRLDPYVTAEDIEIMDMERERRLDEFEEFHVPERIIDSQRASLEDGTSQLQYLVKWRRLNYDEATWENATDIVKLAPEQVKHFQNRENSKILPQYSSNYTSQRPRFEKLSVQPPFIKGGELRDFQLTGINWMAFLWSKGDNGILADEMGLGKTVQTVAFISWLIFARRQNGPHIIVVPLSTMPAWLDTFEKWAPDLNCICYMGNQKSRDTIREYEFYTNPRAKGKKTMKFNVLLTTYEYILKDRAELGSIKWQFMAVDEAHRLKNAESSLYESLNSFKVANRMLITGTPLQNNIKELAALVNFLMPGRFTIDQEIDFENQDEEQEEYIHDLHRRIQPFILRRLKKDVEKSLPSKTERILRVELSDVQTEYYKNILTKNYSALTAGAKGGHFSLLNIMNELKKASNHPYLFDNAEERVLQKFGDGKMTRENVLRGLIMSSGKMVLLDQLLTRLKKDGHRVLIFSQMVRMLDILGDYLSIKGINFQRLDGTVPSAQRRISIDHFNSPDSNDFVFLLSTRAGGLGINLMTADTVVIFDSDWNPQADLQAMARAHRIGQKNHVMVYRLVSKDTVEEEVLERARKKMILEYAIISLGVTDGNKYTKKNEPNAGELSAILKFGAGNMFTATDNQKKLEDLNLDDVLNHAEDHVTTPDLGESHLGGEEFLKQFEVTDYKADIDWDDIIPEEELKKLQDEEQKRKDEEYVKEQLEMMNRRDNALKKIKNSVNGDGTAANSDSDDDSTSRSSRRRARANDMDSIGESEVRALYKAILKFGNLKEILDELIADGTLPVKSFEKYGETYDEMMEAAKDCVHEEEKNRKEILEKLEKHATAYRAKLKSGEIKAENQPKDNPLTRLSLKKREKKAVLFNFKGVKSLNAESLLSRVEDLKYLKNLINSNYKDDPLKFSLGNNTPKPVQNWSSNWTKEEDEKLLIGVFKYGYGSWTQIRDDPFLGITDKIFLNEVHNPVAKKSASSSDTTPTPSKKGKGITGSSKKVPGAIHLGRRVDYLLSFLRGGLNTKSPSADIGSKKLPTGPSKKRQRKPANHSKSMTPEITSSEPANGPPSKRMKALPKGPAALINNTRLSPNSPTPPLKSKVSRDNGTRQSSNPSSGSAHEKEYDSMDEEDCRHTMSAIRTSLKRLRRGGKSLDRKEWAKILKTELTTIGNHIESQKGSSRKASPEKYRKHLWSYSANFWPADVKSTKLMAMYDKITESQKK
Protein translocase subunit SecA (Escherichia coli (strain K12)), sequence (P10408 whole entry): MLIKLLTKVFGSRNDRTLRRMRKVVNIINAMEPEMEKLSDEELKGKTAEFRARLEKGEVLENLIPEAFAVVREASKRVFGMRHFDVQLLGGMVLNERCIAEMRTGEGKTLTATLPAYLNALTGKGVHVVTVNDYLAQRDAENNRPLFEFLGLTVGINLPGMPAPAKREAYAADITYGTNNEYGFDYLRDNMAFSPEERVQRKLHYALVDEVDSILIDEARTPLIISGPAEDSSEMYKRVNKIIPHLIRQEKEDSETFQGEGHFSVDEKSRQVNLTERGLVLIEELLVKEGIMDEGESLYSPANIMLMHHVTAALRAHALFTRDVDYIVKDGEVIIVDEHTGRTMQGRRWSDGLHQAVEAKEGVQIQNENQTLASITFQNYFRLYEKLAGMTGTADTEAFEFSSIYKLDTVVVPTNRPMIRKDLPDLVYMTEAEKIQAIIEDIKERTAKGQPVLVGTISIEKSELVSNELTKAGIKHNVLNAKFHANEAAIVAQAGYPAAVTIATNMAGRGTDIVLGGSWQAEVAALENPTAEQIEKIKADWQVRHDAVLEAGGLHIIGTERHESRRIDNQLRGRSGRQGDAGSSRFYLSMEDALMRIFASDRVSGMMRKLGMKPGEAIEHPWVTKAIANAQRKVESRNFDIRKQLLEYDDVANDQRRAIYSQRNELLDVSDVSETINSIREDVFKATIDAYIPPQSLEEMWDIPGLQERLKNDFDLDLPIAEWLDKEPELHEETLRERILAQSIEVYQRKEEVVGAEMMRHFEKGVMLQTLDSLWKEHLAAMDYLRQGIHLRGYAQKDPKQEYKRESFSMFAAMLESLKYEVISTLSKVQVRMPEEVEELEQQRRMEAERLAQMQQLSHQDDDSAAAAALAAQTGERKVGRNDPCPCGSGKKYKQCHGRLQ

Take `CCNC(=O)N1CCCC(c2noc(CC)n2)C1` (stereo unspecified): the Percent Effect in [1] was -3.36%; in [2], 13%; in assay [3], 3.81%; in [4], 9.2%; in assay [5] it was 4.6%; in assay [6], 3.16%. Besides, the Percent Effect in [7] was 5.09%; in assay [8], 7.39%; in [9], 5.71%; in assay [10], 11.8%; in [11], -13.2%.
As for `CCNC(=O)c1ncn2c1CN(C)S(=O)(=O)c1ccccc1-2`, the Percent Effect in assay [1] was 0.812%; in assay [2], 2.74%; in assay [3], 2.65%; in assay [4], 7.01%; in assay [5] it was -2.58%; in assay [6], -2%. In addition, the Percent Effect in [7] was 14%; in assay [8], 11%; in [9], 1.04%; in assay [10], 6.17%; in assay [11], -0.402%.
On to `Cc1noc(C2CCCN(C(=O)c3ccc(Br)cc3F)C2)n1` (stereo unspecified), for which the Percent Effect in assay [1] was -5.32%; in assay [2], 10.4%; in assay [3], 2.06%; in assay [4], 2.58%; in assay [5], 6.95%; in assay [6], 2.74%. The Percent Effect in assay [7] is 6.87%; in [8], -5.04%; in assay [9] it was 1.91%; in assay [10], 18.8%; in [11], -19.5%.
`Fc1cnc(N2CCC3(COCc4cnc(NCC5CC5)nc43)C2)nc1` (stereo unspecified): the Percent Effect is 2.14% in assay [1]; -2.74% in assay [2]; 27.5% in [3]; 4.49% in assay [4]; -1.59% in [5]; 2.4% in [6]. Also, the Percent Effect in assay [7] was 4.88%; in [8] it was -6.32%; in assay [9], 1.04%; in [10], 3.7%; in [11], 2.6%.
For the compound `O=C(O)[C@]12CCCN(Cc3ccncc3)[C@@H]1CCN(c1cnccn1)C2`, the Percent Effect in assay [1] was -3.31%; in assay [2], 2.67%; in assay [3], -1.2%; in [4] it was -3.96%; in assay [5], -6.91%; in [6] it was -0.521%. For the same compound, the Percent Effect in assay [7] is 21.6%; in [8] it was 22%; in assay [9], -0.546%; in assay [10] it was 1.24%; in [11] it was -6.37%.
Take `O=C(c1cscn1)N1C[C@H]2CCCC(OCc3cccnc3)[C@H]2C1` (stereo partly specified): the Percent Effect in [1] was -5.26%; in [2] it was 5.33%; in assay [3], -2.55%; in assay [4], 2.64%; in assay [5] it was -0.193%; in [6] it was -37.5%. Further, the Percent Effect in assay [7] is 9.06%; in assay [8], -6.53%; in [9], 1.04%; in assay [10] it was 12.5%; in assay [11], -5%.
For the compound `OC1CCCN(Cc2c(-c3ccco3)[nH]c3ncccc23)C1` (stereo unspecified), the Percent Effect in assay [1] is -4.22%; in assay [2], 25.7%; in assay [3], -13.3%; in assay [4], 19%; in assay [5] it was 2.17%; in assay [6], -1.16%. Moreover, the Percent Effect in assay [7] was 11.1%; in [8], 20.3%; in [9], 6.45%; in assay [10], 19.5%; in [11] it was -18.1%.
On to `CC(C(=O)N1CCc2ccccc2C1)n1cc(Br)cn1` (stereo unspecified), for which the Percent Effect was -0.393% in assay [1]; 0% in assay [2]; -6.91% in assay [3]; 6.63% in assay [4]; 4.42% in assay [5]; -6.9% in [6]. Besides, the Percent Effect was 7.82% in assay [7]; 19.8% in assay [8]; 4.3% in [9]; 13.6% in assay [10]; -3.62% in [11].
For `Cc1nn(CC(=O)N2CCN(c3ccccc3F)CC2)c(C)c1Cl`, the Percent Effect in assay [1] is 0.317%; in assay [2], 15.6%; in assay [3], 4.64%; in assay [4], 2.9%; in assay [5] it was 1.87%; in [6], -24.8%. Besides, the Percent Effect was determined as 25.5% in assay [7]; 9.79% in [8]; 4.3% in assay [9]; 23.5% in assay [10]; 1.69% in assay [11].
Consider `O=C([C@H]1C[C@H]2OCC[C@H]2N(CCc2ccccc2)C1)N1CCCCO1`, for which the Percent Effect was -4.49% in [1]; 5.41% in assay [2]; 7.77% in [3]; -1.67% in assay [4]; -0.0978% in [5]; 3.5% in [6]. Further, the Percent Effect in assay [7] was 11.4%; in assay [8], -14.2%; in assay [9], 5.41%; in [10], 15.4%; in [11], 6.02%.
As to `Cc1csc(N2CCN(C(=O)CCc3nccs3)CC2)n1`, the Percent Effect was -6.78% in assay [1]; 8.11% in [2]; -8.38% in assay [3]; 7.91% in assay [4]; 3.11% in [5]; -17.2% in assay [6]. The Percent Effect was 5.59% in assay [7]; 11.7% in assay [8]; 12.3% in assay [9]; 28.4% in [10]; -11.1% in assay [11].
